Results filed as inconclusive are left out. The source made the active and inactive calls. How the source made its calls, unless noted: active means hit-call score of the fitted dose curve at least 0.9, where 1 is the maximum; inconclusive means response in the unintended direction; inactive means score below 0.9.
Assays:
[1] = ATG_TAL_CIS: Attagene CIS-FACTORIAL HepG2 Assay for human TAL Basal Promoter (AID 2282966; active means hit-call score of the fitted dose curve at least 0.9, where 1 is the maximum; inactive means score below 0.9;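 further: background control endpoint measuring basal TAL promoter reporter mRNA not a specific factor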); settings: HepG2 Attagene cis-factorial TAL promoter reporter; actives raise or lower the signal
Procedure, shortened: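 After 24 hours of chemical exposure, transfected HepG2 cells yielded RNA that was converted to 6-FAM-labelled, HpaI-digested reporter fragments for capillary electrophoresis. Values derive from bidirectional fitting against DMSO controls.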

[2] = ATG_TGFb_CIS: Attagene CIS-FACTORIAL HepG2 Assay for human Transforming Growth Factor (TGF) (AID 2282967; active means hit-call score of the fitted dose curve at least 0.9, where 1 is the maximum; inactive means score below 0.9); settings: HepG2 Attagene CIS TGFb reporter, mRNA transcription; actives raise or lower the signal
Procedure, shortened: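 Endogenous TGFB1-linked transcription factor activity read as reporter mRNA via RT-PCR and capillary electrophoresis, 24 h after dosing transiently transfected HepG2 cells. Gain or loss of signal fitted relative to DMSO.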

[3] = molecular target: Nuclear receptor subfamily 1 group I member 3 (Homo sapiens) (UniProt Q14994); experiment: ATG_CAR_TRANS: Attagene TRANS-FACTORIAL HepG2 Assay for human Constitutive Androstane Receptor (CAR) (AID 2282969); settings: HepG2 Attagene TRANS-FACTORIAL CAR reporter;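 further: activators raise reporter mRNA above DMSO so AC50 marks induction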
Procedure, shortened: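 Transiently transfected HepG2, multiplex TRANS reporters (CAR-Gal4 chimera driving GAL4-UAS reporter). 24 h dosing. Readout: reporter transcript by RT-PCR + capillary electrophoresis, fluorescence intensity; positive direction vs DMSO.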

[4] = molecular target: Glucocorticoid receptor (Homo sapiens) (UniProt P04150); experiment: ATG_GR_TRANS: Attagene TRANS-FACTORIAL HepG2 Assay for human Glucocorticoid Receptor (GR) (AID 2282978); settings: HepG2 Attagene TRANS GR reporter, mRNA transcription;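 further: activators score as hits since higher reporter transcript over DMSO is fitted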
Procedure, shortened: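 Fluorescent capillary-electrophoresis quantitation of reporter mRNA is the readout, taken 24 h after dosing human HepG2 cells carrying transiently transfected GAL4-UAS reporter units activated by chimeric NR-GAL4 fusions; activity scored as induction over DMSO.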

[5] = molecular target: Bile acid receptor (Homo sapiens) (UniProt Q96RI1); experiment: ATG_FXR_TRANS: Attagene TRANS-FACTORIAL HepG2 Assay for Farnesoid X Receptor (FXR) (AID 2282979); settings: HepG2 Attagene TRANS FXR-GAL4 reporter transcription;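 further: hits raise reporter mRNA above DMSO so AC50 marks FXR activation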
Procedure, shortened: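 Transient transfection of HepG2 with multiplexed GAL4-UAS reporter units; exogenous FXR-GAL4 chimera. Dose 24 h → TriZol RNA → oligo(dT) RT → PCR, 6-FAM primer extension, HpaI cut → CE. Gain vs DMSO.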

[6] = molecular target: Hepatocyte nuclear factor 4-alpha (Homo sapiens) (UniProt P41235); experiment: ATG_HNF4a_TRANS: Attagene TRANS-FACTORIAL HepG2 Assay for human Hepatocyte Nuclear Factor 4 alpha (HNF4a) (AID 2282982); settings: HepG2 HNF4a transactivation reporter, mRNA readout
Procedure, shortened: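 Endpoint reflects transcriptional activation of a GAL4-UAS reporter by an HNF4a-GAL4 chimera in transfected HepG2 cells, 24 h post-dosing. Fluorescence from RT-PCR products separated by capillary electrophoresis; DMSO baseline.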

[7] = ATG_M_06_TRANS: Attagene TRANS-FACTORIAL HepG2 Assay for M06 Transcription Factor (Internal Marker) (AID 2282983); settings: HepG2 Attagene TRANS M06 internal marker reporter
Procedure, shortened: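 Background control endpoint: reporter mRNA from transiently transfected HepG2 after 24 h dosing, detected by RT-PCR with capillary electrophoresis fluorescence. Analysed for gain versus DMSO.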

[8] = molecular target: Transcriptional activator Myb (Homo sapiens) (UniProt P10242); experiment: ATG_Myb_CIS: Attagene CIS-FACTORIAL HepG2 Assay for human Myeloblastosis (Myb) Proto-Oncogene Transcription Factor (AID 2282986; active means hit-call score of the fitted dose curve at least 0.9, where 1 is the maximum; inactive means score below 0.9); settings: HepG2 Attagene CIS-FACTORIAL Myb reporter transcription; actives raise or lower the signal
Procedure, shortened: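 Reporter transcript levels, quantified by fluorescent RT-PCR and capillary electrophoresis, serve as the read-out. Transfected HepG2 cells carrying cis-promoter reporter units are dosed for 24 hours, and curves are fitted bidirectionally against DMSO controls.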

[9] = molecular target: Nuclear respiratory factor 1 (Homo sapiens) (UniProt Q16656); experiment: ATG_NRF1_CIS: Attagene CIS-FACTORIAL HepG2 Assay for human Nuclear Respiratory Factor 1 (NRF1) Orphan Gene (AID 2282987; active means hit-call score of the fitted dose curve at least 0.9, where 1 is the maximum; inactive means score below 0.9); settings: HepG2 NRF1 cis-element reporter, Attagene multiplex; actives raise or lower the signal
Procedure, shortened: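 Multiplexed cis-reporter assay, HepG2 cells, 24 h treatment. Total RNA → oligo(dT) RT → PCR with reporter-specific primers → 6-FAM primer extension → HpaI cut → CE. Bidirectional fit vs DMSO.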

[10] = molecular target: Estrogen receptor (Homo sapiens) (UniProt P03372); experiment: ATG_ERa_TRANS: Attagene TRANS-FACTORIAL HepG2 Assay for human Estrogen Receptor alpha (ERa) (AID 2282970); settings: HepG2 Attagene TRANS ERa GAL4 reporter, mRNA
Procedure, shortened: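 Liver-derived HepG2 cells expressing chimeric nuclear receptor-Gal4 proteins from transient transfection were exposed for 24 hours. Gain of reporter mRNA signal versus DMSO, read by capillary electrophoresis of FAM-labelled PCR products, was recorded.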

[11] = molecular target: X-box-binding protein 1 (Homo sapiens) (UniProt P17861); experiment: ATG_Xbp1_CIS: Attagene CIS-FACTORIAL HepG2 Assay for human X-box Binding Protein 1 (XBP1) (AID 2282972; active means hit-call score of the fitted dose curve at least 0.9, where 1 is the maximum; inactive means score below 0.9); settings: HepG2 XBP1 cis-element reporter, Attagene multiplex; actives raise or lower the signal
Procedure, shortened: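 Changes in reporter transcript abundance, read by RT-PCR and capillary electrophoresis, reflect endogenous transcription factor activity. Transfected HepG2 cells received compound for 24 hours; DMSO defined baseline for bidirectional analysis.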

[12] = ATG_GAL4_TRANS: Attagene TRANS-FACTORIAL HepG2 Assay for GAL4 (Internal Marker) (AID 2282976); settings: HepG2 Attagene TRANS GAL4 internal marker reporter
Procedure, shortened: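 First, HepG2 cells were transfected with reporter units under GAL4-UAS control. Next, they were treated with chemical for 24 h. Finally, RNA was reverse-transcribed, PCR-amplified, FAM-labelled and resolved by capillary electrophoresis, with induction scored against DMSO.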

[13] = molecular target: Oxysterols receptor LXR-alpha (Homo sapiens) (UniProt Q13133); experiment: ATG_LXRa_TRANS: Attagene TRANS-FACTORIAL HepG2 Assay for human Liver X Receptor alpha (LXRa) (AID 2282980); settings: HepG2 Attagene TRANS reporter, LXRa transactivation
Procedure, shortened: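 Transfect HepG2 with GAL4-UAS multiplex reporter constructs (TRANS format, chimeric receptor-GAL4); treat 24 h; extract RNA, reverse-transcribe, PCR-amplify, FAM-label, HpaI-digest; resolve fragments by capillary electrophoresis. Upward response vs DMSO.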

[14] = molecular target: Oxysterols receptor LXR-beta (Homo sapiens) (UniProt P55055); experiment: ATG_LXRb_TRANS: Attagene TRANS-FACTORIAL HepG2 Assay for human Liver X Receptor beta (LXRb) (AID 2282981); settings: HepG2 Attagene TRANS GAL4-LXRb reporter, mRNA
Procedure, shortened: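 Multiplexed reporter assay, HepG2, 24 h dosing. Fluorescence of labelled RT-PCR products after capillary electrophoresis gives transcript level; positive fitting direction relative to DMSO.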

[15] = ATG_M_32_TRANS: Attagene TRANS-FACTORIAL HepG2 Assay for M32 Transcription Factor (Internal Marker) (AID 2282984); settings: HepG2 Attagene TRANS M32 internal marker reporter
Procedure, shortened: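 Internal-marker readout from a multiplexed transcription reporter panel. HepG2 cells were transfected with GAL4-UAS reporter units, treated 24 hours, and reporter transcript levels determined by fluorescence after RT-PCR and capillary separation.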

[16] = molecular target: Nuclear receptor subfamily 4 group A member 2 (Homo sapiens) (UniProt P43354); experiment: ATG_NURR1_TRANS: Attagene TRANS-FACTORIAL HepG2 Assay for human Nuclear Receptor Related Protein 1 (NURR1) (AID 2282985); settings: HepG2 Attagene TRANS reporter, mRNA readout
Procedure, shortened: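 Endpoint: reporter mRNA increase relative to DMSO. HepG2 cells transfected with reporter units, treated 24 h; RNA processed by RT-PCR, labelling, HpaI digestion and capillary electrophoresis.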

[17] = ATG_M_19_TRANS: Attagene TRANS-FACTORIAL HepG2 Assay for M19 Transcription Factor (Internal Marker) (AID 2282974); settings: HepG2 Attagene TRANS-FACTORIAL M19 internal marker reporter
Procedure, shortened: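 Fluorescence of 6-FAM-labelled reporter cDNA fragments, separated by capillary electrophoresis, served as the readout. These derived from HepG2 cells carrying transfected GAL4-UAS reporter units after 24 h dosing, with DMSO as negative control.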

[18] = molecular target: Steroid hormone receptor ERR1 (Homo sapiens) (UniProt P11474); experiment: ATG_ERRa_TRANS: Attagene TRANS-FACTORIAL HepG2 Assay for human Estrogen-Related Receptor alpha (ERRa) (AID 2282971); settings: HepG2 Attagene TRANS reporter, ERRa transactivation
Procedure, shortened: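 Reporter transcript induction was quantified by RT-PCR and capillary electrophoresis of FAM-labelled, HpaI-cut products after 24 h treatment of HepG2 cells carrying transiently transfected GAL4-UAS reporter units and an exogenous ERRa-Gal4 fusion; activity scored as increase over DMSO.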

[19] = molecular target: Estrogen-related receptor gamma (Homo sapiens) (UniProt P62508); experiment: ATG_ERRg_TRANS: Attagene TRANS-FACTORIAL HepG2 Assay for human Estrogen-Related Receptor gamma (ERRg) (AID 2282977); settings: HepG2 Attagene TRANS reporter, ERRg transactivation;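 further: hits increase reporter signal over DMSO so potencies reflect activators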
Procedure, shortened: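 Exogenous NR-Gal4 chimera activity measured as reporter transcript induction after 24 h in transiently transfected HepG2 cells. RNA reverse-transcribed, PCR-amplified, 6-FAM-labelled and resolved by capillary electrophoresis; increase over DMSO baseline.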

[20] = ATG_VDRE_CIS: Attagene CIS-FACTORIAL HepG2 Assay for human Vitamin D Receptor Element (VDRE) (AID 2282968; active means hit-call score of the fitted dose curve at least 0.9, where 1 is the maximum; inactive means score below 0.9); settings: HepG2 VDRE cis-reporter transcription, actives raise or lower the signal
Procedure, shortened: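 Compounds were applied for 24 h to HepG2 cells transfected with promoter-regulated reporter units. Total RNA was reverse-transcribed, and reporter amplicons were fluorescently labelled and sized by capillary electrophoresis.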

Measured: AC50

Sequence of X-box-binding protein 1 (Homo sapiens) (P17861 whole entry, looked up): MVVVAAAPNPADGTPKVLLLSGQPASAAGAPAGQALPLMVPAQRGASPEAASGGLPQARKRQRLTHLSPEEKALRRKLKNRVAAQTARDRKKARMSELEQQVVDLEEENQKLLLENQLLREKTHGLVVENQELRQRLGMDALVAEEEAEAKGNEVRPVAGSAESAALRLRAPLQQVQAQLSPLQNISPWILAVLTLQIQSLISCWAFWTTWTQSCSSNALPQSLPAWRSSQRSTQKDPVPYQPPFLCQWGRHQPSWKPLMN
Sequence of Oxysterols receptor LXR-beta (Homo sapiens) (P55055 whole entry, looked up, the tested form may be a part): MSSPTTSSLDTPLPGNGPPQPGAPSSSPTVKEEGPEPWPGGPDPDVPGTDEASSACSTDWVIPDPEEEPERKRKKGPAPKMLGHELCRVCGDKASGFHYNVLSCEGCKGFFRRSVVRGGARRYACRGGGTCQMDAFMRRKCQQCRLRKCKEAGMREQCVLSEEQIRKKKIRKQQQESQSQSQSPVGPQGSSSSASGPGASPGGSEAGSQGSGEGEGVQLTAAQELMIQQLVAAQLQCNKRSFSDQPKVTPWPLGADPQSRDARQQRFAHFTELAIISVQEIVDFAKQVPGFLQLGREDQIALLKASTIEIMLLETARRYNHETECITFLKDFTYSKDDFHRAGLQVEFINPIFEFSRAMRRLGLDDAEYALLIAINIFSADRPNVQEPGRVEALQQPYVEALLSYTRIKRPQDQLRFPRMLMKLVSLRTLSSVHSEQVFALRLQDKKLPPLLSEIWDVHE
Sequence of Glucocorticoid receptor (Homo sapiens) (P04150 whole entry, looked up, the tested form may be a part): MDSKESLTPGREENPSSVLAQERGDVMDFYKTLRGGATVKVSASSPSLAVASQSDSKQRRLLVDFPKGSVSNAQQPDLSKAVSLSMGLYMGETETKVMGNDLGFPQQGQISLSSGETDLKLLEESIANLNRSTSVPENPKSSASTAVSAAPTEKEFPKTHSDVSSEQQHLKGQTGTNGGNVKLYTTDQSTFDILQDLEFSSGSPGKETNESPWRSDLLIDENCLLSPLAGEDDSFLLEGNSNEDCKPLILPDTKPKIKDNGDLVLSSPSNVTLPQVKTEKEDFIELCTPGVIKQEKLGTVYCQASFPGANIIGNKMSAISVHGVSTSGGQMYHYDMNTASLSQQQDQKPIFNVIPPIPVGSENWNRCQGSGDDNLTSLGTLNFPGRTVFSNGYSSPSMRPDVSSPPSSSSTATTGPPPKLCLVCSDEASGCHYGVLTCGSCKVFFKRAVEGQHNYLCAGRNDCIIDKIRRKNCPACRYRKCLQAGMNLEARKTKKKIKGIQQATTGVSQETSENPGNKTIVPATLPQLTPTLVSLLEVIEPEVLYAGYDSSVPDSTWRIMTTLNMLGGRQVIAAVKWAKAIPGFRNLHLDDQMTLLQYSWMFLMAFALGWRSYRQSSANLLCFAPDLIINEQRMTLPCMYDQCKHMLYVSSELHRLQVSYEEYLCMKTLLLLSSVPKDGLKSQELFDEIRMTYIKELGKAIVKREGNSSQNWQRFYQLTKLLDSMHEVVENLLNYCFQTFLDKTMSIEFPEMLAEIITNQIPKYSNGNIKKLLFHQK
Sequence of Oxysterols receptor LXR-alpha (Homo sapiens) (Q13133 whole entry, looked up, the tested form may be a part): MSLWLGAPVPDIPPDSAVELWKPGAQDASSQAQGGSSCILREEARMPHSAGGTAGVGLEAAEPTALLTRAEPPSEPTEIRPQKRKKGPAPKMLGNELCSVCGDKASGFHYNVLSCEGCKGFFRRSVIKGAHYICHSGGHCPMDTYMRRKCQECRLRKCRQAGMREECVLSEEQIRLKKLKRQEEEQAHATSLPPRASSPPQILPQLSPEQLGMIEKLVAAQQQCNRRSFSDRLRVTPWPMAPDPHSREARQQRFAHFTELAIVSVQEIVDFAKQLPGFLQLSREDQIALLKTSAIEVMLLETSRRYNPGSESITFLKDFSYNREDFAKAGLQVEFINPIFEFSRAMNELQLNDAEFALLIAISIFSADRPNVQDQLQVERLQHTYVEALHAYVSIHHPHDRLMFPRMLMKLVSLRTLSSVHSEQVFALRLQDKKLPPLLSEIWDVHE
Sequence of Estrogen receptor (Homo sapiens) (P03372 whole entry, looked up, the tested form may be a part): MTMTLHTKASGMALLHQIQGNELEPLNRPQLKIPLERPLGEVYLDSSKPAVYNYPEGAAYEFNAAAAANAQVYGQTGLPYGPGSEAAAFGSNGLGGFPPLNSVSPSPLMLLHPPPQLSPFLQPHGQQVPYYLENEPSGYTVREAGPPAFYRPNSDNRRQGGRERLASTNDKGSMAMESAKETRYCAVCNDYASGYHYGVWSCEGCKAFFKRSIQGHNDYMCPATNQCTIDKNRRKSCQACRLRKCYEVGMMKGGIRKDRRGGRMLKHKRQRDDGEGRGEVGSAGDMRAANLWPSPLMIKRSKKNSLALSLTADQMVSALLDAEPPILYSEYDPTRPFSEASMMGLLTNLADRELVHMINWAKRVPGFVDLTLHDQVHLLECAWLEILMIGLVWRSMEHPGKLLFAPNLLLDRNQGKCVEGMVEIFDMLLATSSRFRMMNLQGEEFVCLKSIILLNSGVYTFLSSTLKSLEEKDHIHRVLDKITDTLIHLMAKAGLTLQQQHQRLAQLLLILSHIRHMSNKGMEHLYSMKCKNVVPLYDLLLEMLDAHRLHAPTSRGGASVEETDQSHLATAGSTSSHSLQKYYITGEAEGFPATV
Sequence of Nuclear receptor subfamily 1 group I member 3 (Homo sapiens) (Q14994 whole entry, looked up, the tested form may be a part): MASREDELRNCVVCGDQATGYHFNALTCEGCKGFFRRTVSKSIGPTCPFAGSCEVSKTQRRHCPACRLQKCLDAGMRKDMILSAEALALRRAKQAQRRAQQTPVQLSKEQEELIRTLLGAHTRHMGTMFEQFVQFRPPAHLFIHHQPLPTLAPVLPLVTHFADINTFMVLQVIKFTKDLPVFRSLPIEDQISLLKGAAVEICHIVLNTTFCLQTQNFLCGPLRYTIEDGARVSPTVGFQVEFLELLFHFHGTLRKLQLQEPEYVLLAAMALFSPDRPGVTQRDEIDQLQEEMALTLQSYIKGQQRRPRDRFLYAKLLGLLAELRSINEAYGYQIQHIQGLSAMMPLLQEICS
Sequence of Nuclear receptor subfamily 4 group A member 2 (Homo sapiens) (P43354 whole entry, looked up): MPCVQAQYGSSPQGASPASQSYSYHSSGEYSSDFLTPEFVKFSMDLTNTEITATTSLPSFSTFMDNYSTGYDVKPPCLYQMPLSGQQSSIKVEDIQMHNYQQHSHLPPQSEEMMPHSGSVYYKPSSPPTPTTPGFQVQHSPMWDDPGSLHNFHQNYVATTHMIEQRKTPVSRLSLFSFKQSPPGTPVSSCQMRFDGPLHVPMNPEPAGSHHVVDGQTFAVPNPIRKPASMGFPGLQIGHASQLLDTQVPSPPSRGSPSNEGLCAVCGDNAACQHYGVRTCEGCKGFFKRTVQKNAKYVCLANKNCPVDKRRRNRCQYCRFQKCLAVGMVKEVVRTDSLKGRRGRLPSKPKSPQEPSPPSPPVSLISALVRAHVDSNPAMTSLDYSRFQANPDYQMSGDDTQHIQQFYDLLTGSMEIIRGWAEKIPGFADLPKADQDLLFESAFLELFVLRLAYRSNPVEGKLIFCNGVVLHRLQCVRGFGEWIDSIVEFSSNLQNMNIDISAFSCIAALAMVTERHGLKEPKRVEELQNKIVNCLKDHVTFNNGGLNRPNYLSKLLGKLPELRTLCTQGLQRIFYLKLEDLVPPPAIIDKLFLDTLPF
Sequence of Estrogen-related receptor gamma (Homo sapiens) (P62508 whole entry, looked up, the tested form may be a part): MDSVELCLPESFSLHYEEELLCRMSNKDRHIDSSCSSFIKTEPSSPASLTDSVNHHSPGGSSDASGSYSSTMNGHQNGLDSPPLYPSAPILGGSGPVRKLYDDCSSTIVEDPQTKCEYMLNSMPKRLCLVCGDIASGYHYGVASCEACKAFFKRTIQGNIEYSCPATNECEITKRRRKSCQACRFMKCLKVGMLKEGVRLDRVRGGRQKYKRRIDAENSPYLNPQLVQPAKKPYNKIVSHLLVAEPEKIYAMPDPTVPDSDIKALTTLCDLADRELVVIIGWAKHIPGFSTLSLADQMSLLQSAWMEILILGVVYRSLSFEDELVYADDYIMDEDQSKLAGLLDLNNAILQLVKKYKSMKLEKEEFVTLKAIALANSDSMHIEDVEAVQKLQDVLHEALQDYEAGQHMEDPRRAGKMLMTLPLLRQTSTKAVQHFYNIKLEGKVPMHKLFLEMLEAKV
Sequence of Transcriptional activator Myb (Homo sapiens) (P10242 whole entry, looked up): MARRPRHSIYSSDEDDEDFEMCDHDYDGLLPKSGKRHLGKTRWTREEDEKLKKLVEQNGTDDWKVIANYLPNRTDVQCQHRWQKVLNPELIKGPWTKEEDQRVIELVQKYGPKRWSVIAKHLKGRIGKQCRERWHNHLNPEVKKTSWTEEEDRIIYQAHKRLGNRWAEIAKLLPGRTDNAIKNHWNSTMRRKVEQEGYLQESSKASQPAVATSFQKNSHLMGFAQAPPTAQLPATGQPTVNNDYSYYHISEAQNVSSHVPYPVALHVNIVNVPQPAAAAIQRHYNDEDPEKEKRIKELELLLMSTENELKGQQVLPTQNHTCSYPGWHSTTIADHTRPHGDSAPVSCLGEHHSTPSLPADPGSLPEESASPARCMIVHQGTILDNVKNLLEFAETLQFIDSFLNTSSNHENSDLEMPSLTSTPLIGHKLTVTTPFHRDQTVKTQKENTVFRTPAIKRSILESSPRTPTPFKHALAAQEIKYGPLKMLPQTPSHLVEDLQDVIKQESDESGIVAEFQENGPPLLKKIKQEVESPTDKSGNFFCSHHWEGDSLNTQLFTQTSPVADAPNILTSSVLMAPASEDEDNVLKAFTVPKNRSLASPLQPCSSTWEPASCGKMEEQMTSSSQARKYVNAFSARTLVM

COc1c(Cl)c(Cl)c(Cl)c(Cl)c1Cl
inactive: [1] | [2] | [3] | [4] | [5] | [6] | [7] | [8] | [9]

Clc1ccc2c(c1)C(N1CCNCC1)=Nc1ccccc1O2
active: [10] 50.1 µM | [11] 33.4 µM | [13] 44.4 µM
not listed: [3] | [5] | [17] | [18] | [19] | [20]
inactive: all other assays above

O=C(O)CCSCCC(=O)O
not listed: [3] | [5] | [7] | [13] | [16] | [18] | [19] | [20]
inactive: all other assays above

COc1ccnc(CS(=O)c2nc3cc(OC(F)F)ccc3[nH]2)c1OC (stereo not drawn)
inactive: [1] | [2] | [11] | [14] | [7] | [16]

CC(=O)O[C@H](CC(=O)[O-])C[N+](C)(C)C
inactive: [1] | [2] | [18] | [11] | [17] | [19] | [4] | [13] | [8] | [9]

O=C[C@H](O)[C@H](O)[C@H](O)CO
inactive: [1] | [2] | [3] | [11] | [12] | [7] | [16]

CCCCCCC#CC(=O)OC
inactive: [1] | [2] | [11] | [17] | [19] | [4] | [6] | [7] | [15] | [8] | [9]

CC(C)[C@@H]1CC[C@@H](C)CC1=O
inactive: [1] | [2] | [11] | [17] | [6] | [8] | [9]

Nc1cc(N)cc(C(=O)O)c1
not listed: [2] | [3] | [4] | [5] | [6] | [16] | [18] | [19]
inactive: all other assays above

O=C1CCCCCCCCCCCCCCO1
inactive: [1] | [20] | [11] | [17] | [12] | [4] | [16] | [8] | [9]

CCCCCC(CO)CCC (stereo not drawn)
inactive: [1] | [20] | [17] | [14] | [7] | [8] | [9]

CCOC(=O)c1ccccc1OC
inactive: [1] | [20] | [3] | [11] | [19] | [13] | [14] | [7] | [15] | [8] | [9]

O=C(Oc1ccccc1)c1ccc(O)cc1
active: [20] 159 µM
inactive: [1] | [17] | [12] | [7] | [15] | [8] | [9]

From PubChem BioAssay (EPA / NIEHS)
